Compounds with a hit are over-represented: about 4.7% of the library has one in this group of screens.
Efflux pump mplx – inhibitors of Candida antifungal efflux pumps expressed in yeast | S. cerevisiae Candida pump triplex, Nile Red efflux | inhibition, % at 10 µM | hit rate 0.44% among 330,000;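 active = plate passing quality check with inhibition over a set limit, or well fluorescence over plate mean plus 4 SD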;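 also: Nile Red retained in pooled yeast measured as flow cytometry median fluorescence; 0% = buffer negative control and 100% = Enniatin B positive control; higher means more Nile Red kept so more efflux inhibition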
PABP FP inh – blocks human PABP binding to poly(A) RNA. hit rate 1% among 290,000. inhibition, % at 35 µM. fluorescence polarization;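 also: calls also rest on retests at 20 µM and on dose response follow-up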
PABP1 MLLE inh – blocks PAM2 peptide binding to the PABP1 MLLE domain | inhibition, % at 20 µM | P11940 | hit rate 0.36% among 360,000 | AID 588489 | GST-MLLE / FITC-PAM2 fluorescence polarization; in the data active = inhibition above about 35%, passing the limit was not always enough;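 also: plate controls were DMSO wells with GST-MLLE for no effect and wells lacking GST-MLLE protein for full effect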
eIF4H FP inh – inhibitors of RNA binding by human eIF4H | Q15056 | eIF4H fluorescence polarization binding assay | inhibition, % at 35 µM | hit rate 0.94% among 290,000;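 also: calls also rest on retests at 20 µM and on dose response follow-up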
UBC9 SUMO inh – SUMOylation inhibition. hit rate 0.36% among 290,000. HTRF SUMOylation assay, SAE1/SAE2 + UBC9, in vitro. P63279. inhibition, % at 35 µM; in the data active = inhibition above about 50%, passing the limit was not always enough; inconclusive = no clear call, values can overlap the other calls
Target sequence (P63279 whole entry, looked up): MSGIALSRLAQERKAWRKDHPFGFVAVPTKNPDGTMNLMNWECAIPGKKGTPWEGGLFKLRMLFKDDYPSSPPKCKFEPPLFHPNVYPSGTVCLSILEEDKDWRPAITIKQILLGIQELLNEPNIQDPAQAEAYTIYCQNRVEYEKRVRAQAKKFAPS
ALR H2O2 inh – inhibitors of human sulfhydryl oxidase ALR. P55789. purified ALR, DTT oxidation, H2O2 HRP-luminol luminescence. inhibition, % (test concentration not listed). hit rate 3.8% among 290,000;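 active = mean replicate inhibition above about 79%, with every replicate also reaching it, limit read from the data; inconclusive = only one of the two criteria met; inactive = mean below limit and not every replicate reaching it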
Target sequence (P55789 whole entry, looked up): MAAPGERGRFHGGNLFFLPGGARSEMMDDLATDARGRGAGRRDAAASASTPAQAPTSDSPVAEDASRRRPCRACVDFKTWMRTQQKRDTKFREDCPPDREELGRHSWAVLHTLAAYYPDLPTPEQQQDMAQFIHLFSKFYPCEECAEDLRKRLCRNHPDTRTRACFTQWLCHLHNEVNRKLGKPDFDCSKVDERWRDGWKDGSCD
Numbers without * were called inactive; ? = inconclusive; . = not tested or not shown; + = active, no number. Unless noted, no rule for the calls is given here.

SMILES	Efflux pump mplx	PABP FP inh	PABP1 MLLE inh	eIF4H FP inh	UBC9 SUMO inh	ALR H2O2 inh
O=C(O)CCSCC(=O)c1ccc2c(c1)OCCO2	0.2	8.2	25.4	-7.1	9.7	98.2*
Cc1ccc(NC(=S)Nc2cccc3cnccc23)cc1C	0.4	28.5	20.1	34.4	95.5	-14.5
O=C(Nc1ccc(C(=O)N2CCOCC2)cc1)c1ccccc1Cl	.	.	13.7	.	.	.
COc1ccc(CNC(=O)CS(=O)Cc2nc(-c3ccc(C)cc3)oc2C)cc1 (stereo not given)	-0.1	0.2	19.5	-6.3	-0.8	99.4*
COc1ccc(NC(=O)c2ccc(COCC(F)(F)C(F)F)cc2)cc1	0.3	52.6*	-0.5	+	15.4	.
C=CCSc1nnc2c(n1)OC(c1ccco1)Nc1ccccc1-2 (stereo not given)	-0.2	4.3	-10.4	20.9	2.1	97.5*
O=C(CCC(=O)OCC(=O)c1ccc([N+](=O)[O-])cc1)NC1CCCCC1	0.2	8.9	14.3	1.9	-9.0	80.0*
O=C(CSCc1ccc([N+](=O)[O-])cc1)NC1CCCCCC1	0.0	5.0	-6.5	-6.5	21.0	99.0*
CNC(C)C(=O)NC(C(=O)NC(C)C(=O)Nc1cccc2ccccc12)C(C)C (stereo not given)	.	.	-4.5	.	.	.
Cc1ccc([C@H]2C(C#N)=C(N)Oc3cc(C)oc(=O)c32)o1	0.0	7.0	16.1	34.9	-5.8	16.4
CN(C)c1ccc(/C=C/C(=O)c2ccc3c(c2)OCO3)cc1	0.3	.	164.9	.	.	98.9*
O=C(COC(=O)c1ccccc1S(=O)(=O)N1CCCCC1)NCC(F)(F)F	-0.1	73.0*	14.6	+	-10.5	-40.0
O/N=C(\COc1ccccc1O)c1ccccc1	-0.1	1.9	11.2	-5.7	7.2	76.8*
COc1cccc(NC(=O)CN(C)C(=O)C(Sc2ccccc2)c2ccccc2)c1 (stereo not given)	.	.	6.8	.	.	.
COc1ccc(-c2n[nH]c(=S)n2Cc2ccco2)cc1	-0.3	14.0	-5.7	6.9	22.8	97.3*
CC(C)Cc1nnc(NC(=O)CN2C(=O)NC3(CCCC3)C2=O)s1	0.0	.	-18.3	.	.	-0.8
CC(=O)c1c(C)[nH]c(C(=O)CSc2nc3ccc(C)cc3[nH]2)c1C	0.0	-5.3	-96.1	7.9	16.3	97.1*
O=C(C1CCCC1)N1CCN=C1SCc1cccc([N+](=O)[O-])c1	0.0	-2.8	19.0	-6.2	7.7	99.2*
COc1ccc(C(C)(C)NC(=O)C2CCC(=O)N(CCCN3CCCC3=O)C2)cc1 (stereo not given)	0.0	-4.2	-3.8	-17.7	6.3	-8.8
CCc1nccn1CCC(=O)N1CCc2c([nH]c3ccccc23)C1CC(C)C (stereo not given)	0.1	0.5	3.6	-3.3	4.2	29.6
O=C(Nc1cccc2nsnc12)c1cc2c(cc1Cl)Sc1nccn1S2(=O)=O	.	.	2.6	.	.	.
COCCNC(=S)Nc1ccc(N2CCCCC2)cc1	-0.1	4.3	20.3	-3.7	-0.5	98.9*
CCOC(=O)c1[nH]c2ccc(OC)cc2c1NC(=O)OC	0.1	-3.5	0.2	-7.6	23.5	-3.2
CCC1(CC)NC(=O)N(CC(=O)OCC(=O)Nc2ncc(Cl)cc2Cl)C1=O	0.0	.	-1.4	.	.	-1.8
O=C1CC(N2CCCCCC2)C(=O)N1c1ccc2c(c1)OCO2 (stereo not given)	-0.1	-3.7	25.9	5.3	8.0	3.0
SMILES	Efflux pump mplx	PABP FP inh	PABP1 MLLE inh	eIF4H FP inh	UBC9 SUMO inh	ALR H2O2 inh
COc1ccc(-n2nc(C(=O)NCC(=O)NCCC3=CCCCC3)c3ccccc3c2=O)cc1	-0.2	3.3	8.8	3.7	1.2	4.7
CCN(CC)C(=O)Cn1ncc2c1-c1ccccc1OC2	-0.1	-21.5	3.5	62.9*	7.2	-13.5
COc1ccc(/C=C2\CCOC2=O)cc1	-0.1	-9.0	25.1	7.2	30.0	-11.7
O=C(O)c1cc(O)ccc1-c1ccc(O)cc1	0.0	9.6	-4.6	-1.6	17.2	98.5*
Cc1ccc(-c2nc(CSc3nc4ccccc4c(=O)n3CCO)cs2)cc1	0.6	-3.5	11.0	-4.0	-9.3	98.4*
CCN1CCN(C(=O)c2ccc(CN(c3ccccc3)S(=O)(=O)c3ccccc3)cc2)CC1	0.2	-5.2	-1.5	8.4	3.5	.
O=c1cc(CO)oc(CN2CCN(c3ccccc3)CC2)c1O	0.0	0.8	2.1	-9.7	20.6	98.1*
Cc1cccnc1NC(=O)CNC(=O)C1CCCCC1	0.0	.	-10.4	.	.	.
Cc1cc(C)cc(OCC(O)CN2CCC(CN3C(=O)c4cccc5cccc(c45)C3=O)CC2)c1 (stereo not given)	0.0	.	5.3	.	.	-5.6
O=C(OC1CCCCC1=O)c1cc(Cl)ccc1[N+](=O)[O-] (stereo not given)	-0.3	-7.8	3.2	-2.7	2.4	90.7*
Cc1[nH][nH]c(=O)c1C=NCc1ccc(Cl)cc1	0.0	-3.6	1.6	1.8	-1.0	-14.0
COc1ccc(/C=N/NC(=O)c2ccn[nH]2)cc1COc1ccc(Cl)cc1	0.1	-13.4	-8.3	3.4	10.5	-0.1
CC(C)=CCN1CCN(Cc2c[nH]c3ccccc23)CC1CCO (stereo not given)	-0.1	3.1	13.2	-15.6	-5.6	1.5
CN(C)CCNc1cnn(-c2ccccc2)c(=O)c1Cl	-0.1	-2.4	-3.8	-6.4	4.0	-4.4
Cc1ccc(CNC(=O)CS(=O)Cc2nc(-c3cccs3)oc2C)cc1 (stereo not given)	0.1	11.3	10.6	5.4	25.1	99.4*
N#Cc1c(-c2ccncc2)c2c([nH]c1=S)CCCC2	0.1	-1.7	26.8	-3.4	7.8	.
Nc1nc(CSc2ncn(-c3ccccc3)n2)cs1	0.0	4.5	20.4	1.1	7.0	97.9*
Nc1nnnn1/N=C/c1cc(Cl)ccc1O	0.0	21.1	49.0*	20.2	28.4	-0.8
CCOC(=O)C1CCN(S(=O)(=O)c2cccc(-c3cn4cccnc4n3)c2)CC1	0.1	7.3	14.4	-7.4	31.9	98.0*
COc1ccc2c(c1)cc(C(=O)O)n2C	0.0	7.8	-9.9	-6.4	18.7	-1.6
COc1ccc(OC)c(/C=C/c2ccnc3ccccc23)c1	.	.	4.1	.	.	.
CCOC(=O)c1c(NC(=O)c2ccccc2)sc2c1CCc1ccccc1-2	-0.1	13.1	43.4*	7.7	-5.1	-71.9
O=C(CSCCO)Nc1cccc(C(F)(F)F)c1	0.0	-12.5	1.9	-1.7	23.7	1.8
O=C(/C=C/c1ccccc1)c1ccc2c(c1)OCO2	0.1	-2.3	-2.5	1.5	-0.6	97.3*
O=C(Oc1ccccc1-c1csnn1)c1cccs1	-0.2	3.3	-10.6	2.5	6.2	99.3*
COCCCNC(=O)CS(=O)Cc1nc(-c2cccc(OC)c2)oc1C (stereo not given)	0.0	-5.2	31.3	-2.5	17.1	99.2*
CCC(=O)OCCNc1cc(Sc2nc3ccccc3s2)c2nonc2c1[N+](=O)[O-]	0.0	24.5	52.4	38.9	87.7	-21.6
